Laboratory results taken from PubChem BioAssay AID590 (National Center for Advancing Translational Sciences (NCATS), 2007).
Values joined by “and” are separate entries in the source; they are usually repeats but may differ in a detail not shown here. Identical values can stand only once. The campaign covered roughly 59,000 compounds. About 6,500 (11%) were called active. Roughly 15% stayed inconclusive and do not appear here. Cut-off read from the data, not from the text of the source: active = max dye-equivalent concentration above about 10 nM; inconclusive = mostly about 1.1 nM to 9.6 nM; inactive = weaker than that. The entries come from a sample that favours actives as a whole.

Test: qHTS Assay for Spectroscopic Profiling in A350 Spectral Region
Conditions: Compound autofluorescence, 340/450 nm, Alexa 350 dye-equivalents; hits give high values

**Q.** Which max dye-equivalent concentration does the source give for `CC(C)OC(=O)C(C#N)c1nc2ccccc2nc1N1CCN(Cc2ccccc2)CC1` (configuration not stated) here?
**A.** inactive

**Q.** Which max dye-equivalent concentration does the source give for `C=CCNc1nnc(C)c2ccccc12` here?
**A.** inactive

**Q.** Which max dye-equivalent concentration does the source give for `CN(C)CC/C=C1\c2ccccc2CSc2ccccc21` here?
**A.** inactive

**Q.** With `CC(C)C1Cc2c(sc3c2c(=O)n(-c2ccccc2)c2nncn32)CO1` (configuration not stated) as the molecule, how does the max dye-equivalent concentration read?
**A.** inactive

**Q.** Which max dye-equivalent concentration does the source give for `COc1ccc(CC(=O)Nc2ccc(-c3nnc(-c4ccc(C)cc4)o3)cc2)cc1` here?
**A.** inactive

**Q.** With `CCOC(=O)CCC(=O)OCC(=O)NC(C)C1CC2CCC1C2` (configuration not stated) as the molecule, how does the max dye-equivalent concentration read?
**A.** inactive

**Q.** With `Cc1ccc(C(CC(=O)O)Nc2nc(N3CCCCC3)nc(N3CCCCC3)n2)cc1` (configuration not stated) as the molecule, how does the max dye-equivalent concentration read?
**A.** inactive

**Q.** With `Cc1cccc(CNc2cc(-c3ccccc3Cl)ncn2)c1` as the molecule, how does the max dye-equivalent concentration read?
**A.** inactive

**Q.** With `O=C(NCc1ccc2c(c1)OCO2)c1ccc2c(c1)C(=O)N(CC1CCCO1)C2=O` (configuration not stated) as the molecule, how does the max dye-equivalent concentration read?
**A.** inactive

**Q.** Which max dye-equivalent concentration does the source give for `Cc1ccc2c(c1)sc1ncc(NC(=O)c3ccccc3)c(=O)n12` here?
**A.** 6.5e-08 M (active)

**Q.** Which max dye-equivalent concentration does the source give for `COC(=O)COc1ccc(S(=O)(=O)N2CCOCC2)cc1` here?
**A.** inactive

**Q.** With `CS(=O)(=O)N1CCC2(CC1)CN(c1ccncc1)C2` as the molecule, how does the max dye-equivalent concentration read?
**A.** inactive

**Q.** For `COc1ccc(C(=O)N2CCC3(CCCN(C(c4ccccc4)c4ccccc4)C3)CC2)cc1`, which max dye-equivalent concentration is on record?
**A.** inactive

**Q.** With `CN1CCN(c2ncncc2-c2ccc(C(=O)N(C)C)cc2)CC1` as the molecule, how does the max dye-equivalent concentration read?
**A.** inactive

**Q.** With `O=C(C1CCCO1)N(Cc1ccccc1)c1ccccc1` (configuration not stated) as the molecule, how does the max dye-equivalent concentration read?
**A.** inactive

**Q.** With `CCOC(=O)NCc1ccc2c(c1)OCO2` as the molecule, how does the max dye-equivalent concentration read?
**A.** inactive

**Q.** With `Cc1ccc(C)n1C(Cc1ccccc1)C(=O)O` (configuration not stated) as the molecule, how does the max dye-equivalent concentration read?
**A.** 1.3e-08 M (active)

**Q.** Which max dye-equivalent concentration does the source give for `CCCCC(CCC(=O)Nc1ccc(C(=O)OCC)cc1)C(=O)O` (configuration not stated) here?
**A.** inactive

**Q.** For `COCCn1nnnc1C(c1ccccc1Cl)N1CCN(c2ccccc2OC)CC1` (configuration not stated), which max dye-equivalent concentration is on record?
**A.** inactive

**Q.** For `CCC(C(=O)NC1CCCC1)N(C(=O)c1snc(C(N)=O)c1N)c1ccc2c(c1)OCCO2` (configuration not stated), which max dye-equivalent concentration is on record?
**A.** inactive

**Q.** For `COc1ccc(CC(=O)Nc2nc3n(n2)C(c2ccccc2)CC(=O)N3)cc1OC` (configuration not stated), which max dye-equivalent concentration is on record?
**A.** inactive

**Q.** With `Cc1cc(C)c2c(c1)cc(C)c1nnc(SCC(=O)Nc3cc(C)on3)n12` as the molecule, how does the max dye-equivalent concentration read?
**A.** inactive

**Q.** For `CCCCn1c(SCC(=O)NCCc2ccc(OC)c(OC)c2)nc2c1c(=O)n(C)c(=O)n2C`, which max dye-equivalent concentration is on record?
**A.** inactive

**Q.** Which max dye-equivalent concentration does the source give for `COc1ccc(-n2ncc3c(N4CCCc5ccccc54)ncnc32)cc1` here?
**A.** 2.5e-08 M (active)

**Q.** Which max dye-equivalent concentration does the source give for `Cc1noc(NS(=O)(=O)c2ccc(N3CC(O)=C(c4ccccc4)C3=N)cc2)c1C` here?
**A.** inactive

**Q.** With `CCOC(=O)CSc1nnc(CNC(=O)c2ccco2)n1-c1ccc(F)cc1` as the molecule, how does the max dye-equivalent concentration read?
**A.** inactive

**Q.** For `Cc1cccc(-n2ncc3c(N4CCc5ccccc54)ncnc32)c1`, which max dye-equivalent concentration is on record?
**A.** 1.5e-08 M (active)

**Q.** Which max dye-equivalent concentration does the source give for `CCOC(=O)c1[nH]c2ccccc2c1N=C(C)N(CC)CC` here?
**A.** inactive

**Q.** Which max dye-equivalent concentration does the source give for `CC(=O)Nc1cccc(NC(=O)c2c(-c3ccccc3)noc2C)c1` here?
**A.** inactive

**Q.** With `CCN1CCc2c(C#N)c(NCc3ccccc3)nc(NCCO)c2C1` as the molecule, how does the max dye-equivalent concentration read?
**A.** 5e-07 M (active)

**Q.** For `COc1ccc(/C(O)=C2/C(=O)C(=O)N(CCCN(C)C)C2c2ccccc2)cc1OC` (configuration not stated), which max dye-equivalent concentration is on record?
**A.** inactive

**Q.** With `CCOC(=O)CC1C(=O)NCCN1C(=O)COc1ccc(Br)cc1C` (configuration not stated) as the molecule, how does the max dye-equivalent concentration read?
**A.** inactive

**Q.** With `O=C(c1ccccc1-c1ccccc1)N1CCOCC1` as the molecule, how does the max dye-equivalent concentration read?
**A.** inactive

**Q.** With `CC(C(=O)N1CCOCC1)N1c2cccc3cccc(c23)S1(=O)=O` (configuration not stated) as the molecule, how does the max dye-equivalent concentration read?
**A.** 8e-08 M (active)

**Q.** Which max dye-equivalent concentration does the source give for `CC1(C)Cc2c(sc3nc4n(c(=N)c23)CCCCC4)CO1` here?
**A.** inactive

**Q.** For `COc1ccc(CCNS(=O)(=O)c2ccc(F)cc2)cc1OC`, which max dye-equivalent concentration is on record?
**A.** inactive

**Q.** With `CCC(c1nnnn1C1CCCC1)N(Cc1cccs1)Cc1cc2cccc(C)c2[nH]c1=O` (configuration not stated) as the molecule, how does the max dye-equivalent concentration read?
**A.** inactive

**Q.** Which max dye-equivalent concentration does the source give for `COc1ccc(-n2c(SCC(=O)Nc3ccc4c(c3)OCO4)nnc2C(C)N2CCCCC2)cc1` (configuration not stated) here?
**A.** inactive

**Q.** With `COc1c(C)c2c(c(O)c1C/C=C(\C)CCC(=O)O)C(=O)OC2` as the molecule, how does the max dye-equivalent concentration read?
**A.** 6e-08 M (active) and 1.6e-08 M (active)

**Q.** For `CC(C)OCCCNC(=O)CNC(=O)c1cccs1`, which max dye-equivalent concentration is on record?
**A.** inactive

**Q.** Which max dye-equivalent concentration does the source give for `COc1ccc2c(c1)CCc1c(C(=O)N3CCc4ccccc4C3)noc1-2` here?
**A.** inactive

**Q.** Which max dye-equivalent concentration does the source give for `CC[C@]1(O)C[C@@H]2CN(CCc3c([nH]c4ccccc34)[C@@](C(=O)OC)(c3cc4c(cc3OC)N(C)[C@H]3[C@@](O)(C(=O)OC)[C@H](OC(C)=O)[C@]5(CC)C=CCN6CC[C@]43[C@@H]65)C2)C1` here?
**A.** 5.4e-08 M (active)

**Q.** Which max dye-equivalent concentration does the source give for `CCOC(=O)C1(Cc2ccc(O)cc2)NC(c2ccccc2F)C2C(=O)N(C)C(=O)C21` (configuration not stated) here?
**A.** inactive

**Q.** For `CCOC(=O)Cn1c(SC)nc2sc3c(c2c1=O)CC(C)(C)OC3`, which max dye-equivalent concentration is on record?
**A.** inactive

**Q.** Which max dye-equivalent concentration does the source give for `Cc1ccnc(SCCn2c(Br)nc3c2c(=O)[nH]c(=O)n3C)n1` here?
**A.** inactive

**Q.** For `O=C(NCc1ccco1)c1cc(-c2cccnc2)nc2ccc(Cl)cc12`, which max dye-equivalent concentration is on record?
**A.** inactive

**Q.** With `Cc1ccc(-n2c(SCC(=O)Nc3ccc4c(c3)OCO4)nnc2-c2ccoc2C)cc1` as the molecule, how does the max dye-equivalent concentration read?
**A.** inactive

**Q.** For `CCN1C(=O)/C(=C\N2CCN(c3ccccc3)CC2)SC1=S`, which max dye-equivalent concentration is on record?
**A.** inactive

**Q.** For `CC(Sc1nncs1)C(=O)NCc1ccc2c(c1)OCO2` (configuration not stated), which max dye-equivalent concentration is on record?
**A.** inactive

**Q.** Which max dye-equivalent concentration does the source give for `CCSc1nc2c(c(=O)[nH]1)C(c1cccnc1)C(C(=O)OC(C)C)=C(C)N2` (configuration not stated) here?
**A.** 1.2e-08 M (active)

**Q.** With `Oc1cc2c(cc1O)CN(C(=S)NCCc1ccc(Cl)cc1)CCC2` as the molecule, how does the max dye-equivalent concentration read?
**A.** inactive

**Q.** For `COc1cc2c(cc1OC)C(c1ccncc1)CC(=O)N2` (configuration not stated), which max dye-equivalent concentration is on record?
**A.** inactive
